Calls of active or inactive are those of the source. How the source made its calls: active means hit-call score of the fitted dose curve at least 0.9, where 1 is the maximum; inactive means score below 0.9.

This is an account of results in PubChem BioAssay (EPA / NIEHS).

Common to all, as to settings: mRNA level, 48 h; actives raise or lower the signal
Read-out in one test: CYP2C9 (gene 1559)
Briefly: LTEA_HepaRG_CYP2C9: Life Technologies and Expression Analysis (LTEA) Assay for CYP2C9 using HepaRG (AID 2283484). The gist of the method: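 Differentiated human HepaRG cells were exposed 48 h in serum-free induction medium to eight half-log concentrations up to 100 uM in 0.5% DMSO. CYP2C9 mRNA was measured by qRT-PCR, normalized to ACTB, GAPDH and POLR2A, and fitted bidirectionally against DMSO.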

Read-out in the next test: CYP2E1 (gene 1571)
In words: LTEA_HepaRG_CYP2E1: Life Technologies and Expression Analysis (LTEA) Assay for CYP2E1 using HepaRG (AID 2283485). The method, boiled down:
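Human liver line HepaRG, plated 48 h, then serum-free induction medium + chemical x 48 h; 8-pt CRC from 100 uM, half-log, 0.5% DMSO, n=2. Readout: CYP2E1 mRNA qRT-PCR vs ACTB/GAPDH/POLR2A; bidirectional fit vs DMSO.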

Read-out in another test: CYP4A11 (gene 1579)
In words: LTEA_HepaRG_CYP4A11: Life Technologies and Expression Analysis (LTEA) Assay for CYP4A11 using HepaRG (AID 2283486). The method, boiled down: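 CYP4A11 transcript levels were quantified by TaqMan qRT-PCR after HepaRG human liver cells were treated for 48 hours with test chemicals (top 100 uM, half-log dilutions, 0.5% DMSO). Gain or loss of signal was fitted relative to DMSO.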

Read-out in test [1]: Cytochrome P450 3A4 (Homo sapiens) (UniProt P08684)
In words: LTEA_HepaRG_CYP3A4: Life Technologies and Expression Analysis (LTEA) Assay for CYP3A4 using HepaRG (AID 2283487). The gist of the method: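 In a human hepatic line (HepaRG), duplicate wells were treated 48 h with up to 100 uM chemical in half-log dilutions. Endpoint: CYP3A4 mRNA induction or loss relative to 0.5% DMSO vehicle, by qRT-PCR.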

Read-out in test [2]: DNA damage-inducible transcript 3 (DDIT3), DDIT3 (gene 1649)
In words: LTEA_HepaRG_DDIT3: Life Technologies and Expression Analysis (LTEA) Assay for DNA damage-inducible transcript 3 (DDIT3) using HepaRG (AID 2283488). The method, boiled down:
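HepaRG plated 48 h, switched to serum-free induction medium, dosed 48 h (100 uM top, half-log, 8 pts, 0.5% DMSO, n=2); RNA isolated; DDIT3 by qRT-PCR; bidirectional curve fit vs DMSO.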

Read-out in test [3]: Early growth response protein 1 (EGR1) transcription factor, EGR1 (gene 1958)
In words: LTEA_HepaRG_EGR1: Life Technologies and Expression Analysis (LTEA) Assay for Early growth response protein 1 (EGR1) transcription factor using HepaRG (AID 2283490). The method, boiled down: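 Differentiated human HepaRG cells in serum-free induction medium were exposed in duplicate for 48 h to eight concentrations (top 100 uM, half-log steps) in 0.5% DMSO. EGR1 mRNA was quantified by qRT-PCR, normalized to ACTB, GAPDH and POLR2A, and fitted bidirectionally versus DMSO.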

Read-out in test [4]: Ezrin (EZR), EZR (gene 7430)
In words: LTEA_HepaRG_EZR: Life Technologies and Expression Analysis (LTEA) Assay for Ezrin (EZR) using HepaRG (AID 2283491). The gist of the method: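 Gain or loss of EZR mRNA is scored relative to 0.5% DMSO in human HepaRG cultures treated 48 h with test chemicals in duplicate, eight half-log concentrations from 100 uM.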

Read-out in test [5]: Cytochrome P450 3A7 (Homo sapiens) (UniProt P24462)
Briefly: LTEA_HepaRG_CYP3A7: Life Technologies and Expression Analysis (LTEA) Assay for CYP3A7 using HepaRG (AID 2283492). The method, boiled down: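 CYP3A7 transcript levels were read by TaqMan qRT-PCR on Fluidigm arrays after 48 h chemical exposure of human HepaRG cells, with housekeeping-gene normalisation. Eight half-log concentrations up to 100 uM in 0.5% DMSO were tested in duplicate.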

Read-out in a further test: CYP3A5 (gene 1577)
Briefly: LTEA_HepaRG_CYP3A5: Life Technologies and Expression Analysis (LTEA) Assay for CYP3A5 using HepaRG (AID 2283493). The gist of the method:
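HepaRG plated 48 h, switched to serum-free induction medium, chemicals added 48 h (max 100 uM, half-log, 0.5% DMSO). RNA isolated; CYP3A5 by TaqMan qRT-PCR. Gain/loss vs DMSO.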

Read-out in test [6]: Fatty Acid-Binding Protein 1 (FABP1), FABP1 (gene 2168)
Briefly: LTEA_HepaRG_FABP1: Life Technologies and Expression Analysis (LTEA) Assay for Fatty Acid-Binding Protein 1 (FABP1) using HepaRG (AID 2283494). The method, boiled down:
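Differentiated human HepaRG cells were exposed in duplicate for 48 h in serum-free induction medium to 8-point half-log concentration series topping at 100 uM in 0.5% DMSO. FABP1 mRNA measured by TaqMan qRT-PCR, normalized to ACTB/GAPDH/POLR2A; bidirectional fit versus DMSO.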

Read-out in test [7]: Glutathione S-Transferase (GSTA2), GSTA2 (gene 2939)
Briefly: LTEA_HepaRG_GSTA2: Life Technologies and Expression Analysis (LTEA) Assay for Glutathione S-Transferase (GSTA2) using HepaRG (AID 2283497). The method, boiled down: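 Human HepaRG cells, plated 48 h, then exposed in serum-free induction medium for 48 h to eight half-log concentrations up to 100 uM in 0.5% DMSO, duplicate. GSTA2 mRNA by qRT-PCR, normalized to ACTB/GAPDH/POLR2A; bidirectional fit versus DMSO.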

Read-out in test [8]: Glutamate-cysteine ligase catalytic (GCLC), GCLC (gene 2729)
Briefly: LTEA_HepaRG_GCLC: Life Technologies and Expression Analysis (LTEA) Assay for Glutamate-cysteine ligase catalytic (GCLC) using HepaRG (AID 2283498). The gist of the method: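 Differentiated human HepaRG cells, plated 48 h then switched to serum-free induction medium, were exposed in duplicate for 48 h to 8 half-log concentrations topping at 100 uM in 0.5% DMSO. GCLC mRNA was quantified by qRT-PCR against ACTB, GAPDH and POLR2A.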

Read-out in test [9]: growth arrest and DNA damage 45 (GADD45G), GADD45G (gene 10912)
Briefly: LTEA_HepaRG_GADD45G: Life Technologies and Expression Analysis (LTEA) Assay for growth arrest and DNA damage 45 (GADD45G) using HepaRG (AID 2283499). The method, boiled down: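 HepaRG, 48 h exposure, top 100 uM, half-log 8-point series, 0.5% DMSO vehicle, duplicates. Readout: GADD45G transcript by qRT-PCR (Fluidigm array), housekeeping-normalised (ACTB/GAPDH/POLR2A). Bidirectional curve fit vs DMSO baseline.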

Read-out in test [10]: Glutamate-cysteine ligase regulatory (GCLM), GCLM (gene 2730)
Briefly: LTEA_HepaRG_GCLM: Life Technologies and Expression Analysis (LTEA) Assay for Glutamate-cysteine ligase regulatory (GCLM) using HepaRG (AID 2283500). The method, boiled down: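 Cells were plated, cultured 48 h, switched to serum-free induction medium, then dosed in duplicate for 48 h at eight half-log concentrations up to 100 uM. RNA was then profiled by qRT-PCR; gain or loss versus DMSO was fitted.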

Read-out in test [11]: Heat shock 70 kDa protein 1 (HSPA1A), gene 3303
Briefly: LTEA_HepaRG_HSPA1A: Life Technologies and Expression Analysis (LTEA) Assay for Heat shock 70 kDa protein 1 (HSPA1A) using HepaRG (AID 2283502). The method, boiled down:
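Readout is HSPA1A transcript level by microfluidic qRT-PCR, normalized to three housekeeping genes and analysed for gain or loss of signal relative to 0.5% DMSO. Human HepaRG cultures received test chemicals for 48 h at up to 100 uM.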

Read-out in test [12]: Hypoxia-inducible factor 1-alpha (Homo sapiens) (UniProt Q16665)
In words: LTEA_HepaRG_HIF1A: Life Technologies and Expression Analysis (LTEA) Assay for Hypoxia-inducible factor 1 (HIF1A) Trancription factor using HepaRG (AID 2283503). The gist of the method: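 Differentiated HepaRG cells in serum-free induction medium exposed 48 h, in duplicate, to 8-point half-log series from 100 uM in 0.5% DMSO. HIF1A mRNA measured by TaqMan qRT-PCR, normalized to ACTB/GAPDH/POLR2A, fitted bidirectionally versus DMSO.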

Read-out in test [13]: Pro-epidermal growth factor (Homo sapiens) (UniProt P01133)
In words: LTEA_HepaRG_EGF: Life Technologies and Expression Analysis (LTEA) Assay for Epidermal growth factor (EGF) using HepaRG (AID 2283489). The gist of the method:
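qRT-PCR readout of EGF transcript after 48 h chemical exposure of HepaRG cells; eight concentrations from 100 uM down in half-log steps, duplicate wells, 0.5% DMSO vehicle. Bidirectional curve fitting against DMSO baseline.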

Read-out in test [14]: Cytochrome P450 4A22 (Homo sapiens) (UniProt Q5TCH4)
Briefly: LTEA_HepaRG_CYP4A22: Life Technologies and Expression Analysis (LTEA) Assay for Cytochrome P450 4A22 (CYP4A22) using HepaRG (AID 2283495). The gist of the method:
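HepaRG, 48 h post-plating -> serum-free induction medium; dosed 48 h, duplicate, 8 conc. (100 uM top, half-log), 0.5% DMSO. Readout: CYP4A22 mRNA by qRT-PCR, ACTB/GAPDH/POLR2A normalization; gain/loss fit relative to DMSO.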

Read-out in test [15]: Cytochrome P450 7A1 (Homo sapiens) (UniProt P22680)
In words: LTEA_HepaRG_CYP7A1: Life Technologies and Expression Analysis (LTEA) Assay for Cytochrome P450 7A1 (CYP7A1) using HepaRG (AID 2283496). The gist of the method: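 HepaRG cells plated 48 h, then switched to serum-free induction medium and exposed in duplicate for 48 h to 8-point half-log series from 100 uM in 0.5% DMSO. CYP7A1 mRNA by qRT-PCR (TaqMan), normalized to ACTB/GAPDH/POLR2A; bidirectional fit versus DMSO.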

Chain of Cytochrome P450 3A4 (Homo sapiens) (P08684 whole entry, looked up): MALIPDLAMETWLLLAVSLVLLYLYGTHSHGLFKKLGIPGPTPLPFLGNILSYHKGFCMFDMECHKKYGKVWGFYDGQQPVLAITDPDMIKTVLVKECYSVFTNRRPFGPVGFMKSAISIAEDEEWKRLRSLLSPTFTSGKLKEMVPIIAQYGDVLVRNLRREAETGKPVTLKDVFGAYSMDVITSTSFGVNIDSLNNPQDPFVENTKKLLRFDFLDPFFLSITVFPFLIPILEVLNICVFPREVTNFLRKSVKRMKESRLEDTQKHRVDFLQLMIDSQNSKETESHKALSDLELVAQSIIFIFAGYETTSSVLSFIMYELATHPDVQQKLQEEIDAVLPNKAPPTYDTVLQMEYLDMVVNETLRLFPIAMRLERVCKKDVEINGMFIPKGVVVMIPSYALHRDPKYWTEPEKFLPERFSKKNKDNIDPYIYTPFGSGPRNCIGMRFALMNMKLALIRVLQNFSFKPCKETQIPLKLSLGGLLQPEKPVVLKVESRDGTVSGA
Chain of Cytochrome P450 3A7 (Homo sapiens) (P24462 whole entry, looked up): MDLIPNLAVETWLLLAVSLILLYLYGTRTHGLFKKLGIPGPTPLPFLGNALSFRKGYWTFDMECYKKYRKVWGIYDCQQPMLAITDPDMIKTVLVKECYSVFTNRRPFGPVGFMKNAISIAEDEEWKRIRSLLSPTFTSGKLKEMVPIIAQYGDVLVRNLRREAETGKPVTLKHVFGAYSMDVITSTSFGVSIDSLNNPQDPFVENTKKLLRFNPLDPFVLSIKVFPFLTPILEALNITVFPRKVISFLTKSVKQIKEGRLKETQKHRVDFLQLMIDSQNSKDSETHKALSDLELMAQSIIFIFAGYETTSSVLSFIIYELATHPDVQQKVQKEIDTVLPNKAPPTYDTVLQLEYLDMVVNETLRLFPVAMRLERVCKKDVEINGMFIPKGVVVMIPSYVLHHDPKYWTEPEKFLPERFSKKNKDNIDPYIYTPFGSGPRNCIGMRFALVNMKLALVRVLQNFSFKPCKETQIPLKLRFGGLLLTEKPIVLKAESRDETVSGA
Chain of Hypoxia-inducible factor 1-alpha (Homo sapiens) (Q16665 whole entry, looked up): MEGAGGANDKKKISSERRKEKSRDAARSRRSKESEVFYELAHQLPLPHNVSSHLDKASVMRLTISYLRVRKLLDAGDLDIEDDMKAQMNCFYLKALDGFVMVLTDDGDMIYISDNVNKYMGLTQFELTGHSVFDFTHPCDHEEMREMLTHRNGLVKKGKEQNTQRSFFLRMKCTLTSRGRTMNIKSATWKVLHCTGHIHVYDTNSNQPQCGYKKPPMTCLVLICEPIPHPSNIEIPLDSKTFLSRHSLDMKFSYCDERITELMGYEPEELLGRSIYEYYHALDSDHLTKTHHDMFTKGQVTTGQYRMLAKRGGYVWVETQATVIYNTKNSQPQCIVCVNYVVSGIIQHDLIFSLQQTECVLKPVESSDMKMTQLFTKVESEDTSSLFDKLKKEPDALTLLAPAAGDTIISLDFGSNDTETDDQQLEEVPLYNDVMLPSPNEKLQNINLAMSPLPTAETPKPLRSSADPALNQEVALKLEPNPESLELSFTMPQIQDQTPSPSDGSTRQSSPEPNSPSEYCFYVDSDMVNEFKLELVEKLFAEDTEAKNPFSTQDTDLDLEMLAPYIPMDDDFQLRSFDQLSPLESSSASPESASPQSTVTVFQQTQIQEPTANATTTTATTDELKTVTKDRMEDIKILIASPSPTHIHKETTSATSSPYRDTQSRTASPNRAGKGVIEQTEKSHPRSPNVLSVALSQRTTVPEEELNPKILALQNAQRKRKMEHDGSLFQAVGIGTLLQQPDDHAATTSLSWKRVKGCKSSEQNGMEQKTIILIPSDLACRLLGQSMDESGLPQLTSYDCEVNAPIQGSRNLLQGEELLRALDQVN

Regarding `[O-][Cl+]O`, the call (with CYP2C9 (gene 1559); in the test with CYP2E1 (gene 1571); with CYP4A11 (gene 1579); in test [1]; in [2]; in test [3]) was inactive. The outcome (in test [4]; in test [5]; in the test with CYP3A5 (gene 1577); in test [6]; in test [7]; in test [8]) was inactive. Besides, the result in test [9], in [10], in test [11] and in test [12] was inactive.
Turning to `Nc1ccc(Cl)cc1N`, the half-maximal activity concentration (AC50) (as a rule, the midpoint of the concentration-response curve, whichever way the signal moves) with CYP2C9 (gene 1559) was 24.6 µM (active); in the test with CYP2E1 (gene 1571), 19.5 µM (active); with CYP4A11 (gene 1579), 23.2 µM (active); in test [1], 19.7 µM (active); in [2], 50 µM (active); in test [3], 12.9 µM (active). Also, the AC50 is 17.3 µM (active) with CYP3A5 (gene 1577); 28.2 µM (active) in test [6]; 29.7 µM (active) in [14]; 23.1 µM (active) in test [15]; 27.9 µM (active) in [7]; 32.6 µM (active) in test [8]. Moreover, the AC50 in [9] is 38.8 µM (active); in test [11], 20.6 µM (active). Moreover, the call in [13], in test [4] and in test [10] was inactive.
With `O=[N+]([O-])c1ccc(Oc2ccc(Cl)cc2Cl)cc1`, the result (with CYP2C9 (gene 1559); with CYP4A11 (gene 1579); in test [13]; in test [4]; in the test with CYP3A5 (gene 1577); in test [6]) was inactive. The outcome in test [14], in [15], in test [7], in test [9] and in test [11] was inactive. In addition, the half-maximal activity concentration (AC50) is 58 µM (active) in the test with CYP2E1 (gene 1571); 50 µM (active) in [2]; 2.45 µM (active) in [5]; 27.1 µM (active) in test [8]; 50 µM (active) in test [10].
For the molecule `CC(C)N(Cc1ccccc1)C(=O)C(C)(C)C`, the molecule was called inactive (in the test with CYP2C9 (gene 1559); with CYP4A11 (gene 1579); in test [2]; in [3]; in test [4]; in the test with CYP3A5 (gene 1577)). In addition, the molecule was classed as inactive in test [14], in test [15], in [7], in test [8], in [9] and in [10]. In addition, the result in [11] and in test [12] was inactive. Further, the AC50 with CYP2E1 (gene 1571) was 19.6 µM (active); in test [1], 3.44 µM (active); in [6], 8.19 µM (active).
